Experiment [1] can be described thus: rapamycin-like changes in RPL19A-GFP expression – cell-based, S. cerevisiae, multiplex flow cytometry, primary screen (AID 1862; in the data active means percent of DMSO control GFP below about 86%;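 further: lower values mimic rapamycin by blocking the RPL19A rise seen in DMSO cells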). The note with it: S. cerevisiae RPL19A-GFP strain, flow cytometry fluorescence, 3 h; at 10 µM; stronger effect = lower value.
Experiment [2] is described as follows: TOR pathway GLN3 branch reporter MEP2-GFP changes – S. cerevisiae, multiplex flow cytometry, primary screen (AID 1867;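 active means GFP response, as percent of the DMSO control, above the screen-wide mean plus 3 SD, about 139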;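 further: median GFP channel fluorescence of barcode-gated MEP2-GFP cells measured by flow cytometry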). The settings on record: S. cerevisiae MEP2-GFP strain, 3 h, at 10 µM, stronger effect = higher value. In general terms: Flow cytometry measures light scatter and fluorescence of single cells or particles in a stream.
Experiment [3] in a line: TOR pathway RTG branch CIT2 reporter changes – S. cerevisiae, GFP fusion, multiplex flow cytometry, primary screen (AID 1870;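 active means percent response above a set limit, the screen-wide mean plus 3 SD, cut at about 130% in these data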;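 further: barcoded CIT2-GFP strain pooled with four other GFP strains with rapamycin as positive control; median GFP fluorescence per well over plate mean of DMSO wells so 100% = DMSO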). The note with it: S. cerevisiae CIT2-GFP expression, 3 h, at 10 µM, stronger effect = higher value.
Experiment [4] can be described thus: TOR pathway LAP4-GFP level changes – S. cerevisiae, multiplex flow cytometry, primary screen (AID 1873;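 active means GFP signal, as percent of the solvent control, above the screen mean plus 3 SD, about 149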). The note with it: S. cerevisiae LAP4-GFP expression, 3 h, at 10 µM, stronger effect = higher value.
Experiment [5] can be described thus: yeast AGP1-GFP level changes, GLN3 branch – cell-based, multiplex flow cytometry, S. cerevisiae, primary screen (AID 1887;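 active means GFP signal above the screen-wide mean plus 3 SD, that is over about 124.5% of the solvent control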;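 further: AGP1-GFP fusion strain of S. cerevisiae within a five-strain barcoded multiplex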). The note with it: 3 h, at 10 µM, stronger effect = higher value.
Experiment [6] is described as follows: reduced mouse 2C T cell binding to pMHC/ICAM-1 vesicles – MLPCN validation set, flow cytometry, LFA-1/ICAM-1 modulator project, pilot screen (AID 2523;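 active means response below a set limit, under 55% cells CD8-positive and vesicle-bound, and CD8 cells' 90th-percentile brightness under 279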;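 on vesicle binding response: mean PE anti-B7-1 fluorescence of CD8+ cells relative to row control; 100% = QL9-loaded vesicles with DMSO vehicle in the same plate row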). The settings on record: 2C mouse CD8+ T cells, at 7 µM, stronger effect = lower value; double positive events: measured here: CD8+/vesicle+ event percentage.
For experiment [7], the target named is Integrin beta-1 (Homo sapiens) + Integrin alpha-4 (Homo sapiens) (UniProt P13612+P05556). The experiment is described as follows: alpha4beta1 integrin LIBS antibody binding reduction – U937 cells, HUTS-21 mAb, flow cytometry, validation set, VLA-4 allosteric modulator project, pilot screen (AID 2674;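 active means inhibition above 50%, about 3 SD of the validation set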;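 further: antibody binding induced by the VLA-4 ligand LDV present at three times its Kd; 0% = LDV ligand with antibody and no compound and 100% = antibody without LDV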). The settings on record: HUTS-21 LIBS mAb binding, at 6.7 µM, stronger effect = higher value.
Integrin beta-1 (Homo sapiens) + Integrin alpha-4 (Homo sapiens), sequence (P05556 whole entry, looked up): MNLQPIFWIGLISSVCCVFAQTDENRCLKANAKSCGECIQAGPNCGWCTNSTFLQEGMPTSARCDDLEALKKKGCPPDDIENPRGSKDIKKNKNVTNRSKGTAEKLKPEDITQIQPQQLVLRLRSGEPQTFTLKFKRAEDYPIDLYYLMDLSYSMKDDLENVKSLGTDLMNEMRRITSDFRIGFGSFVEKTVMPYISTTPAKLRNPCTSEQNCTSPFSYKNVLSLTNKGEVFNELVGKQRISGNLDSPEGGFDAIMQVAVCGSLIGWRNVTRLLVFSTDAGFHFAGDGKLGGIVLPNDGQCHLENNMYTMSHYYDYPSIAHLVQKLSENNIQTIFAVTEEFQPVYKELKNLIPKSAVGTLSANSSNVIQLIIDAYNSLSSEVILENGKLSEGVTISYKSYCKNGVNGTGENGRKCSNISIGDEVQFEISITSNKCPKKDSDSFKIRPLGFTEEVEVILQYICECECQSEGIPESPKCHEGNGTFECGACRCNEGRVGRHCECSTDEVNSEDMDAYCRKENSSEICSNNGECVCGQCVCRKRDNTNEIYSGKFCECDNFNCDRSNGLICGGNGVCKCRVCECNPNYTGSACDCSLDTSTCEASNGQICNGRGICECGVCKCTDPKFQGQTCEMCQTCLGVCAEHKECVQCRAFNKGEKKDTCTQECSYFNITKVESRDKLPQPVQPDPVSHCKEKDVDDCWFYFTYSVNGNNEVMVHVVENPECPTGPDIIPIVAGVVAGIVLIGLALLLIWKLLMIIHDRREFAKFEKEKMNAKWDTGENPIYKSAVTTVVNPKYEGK
Integrin beta-1 (Homo sapiens) + Integrin alpha-4 (Homo sapiens), sequence (P13612 whole entry, looked up): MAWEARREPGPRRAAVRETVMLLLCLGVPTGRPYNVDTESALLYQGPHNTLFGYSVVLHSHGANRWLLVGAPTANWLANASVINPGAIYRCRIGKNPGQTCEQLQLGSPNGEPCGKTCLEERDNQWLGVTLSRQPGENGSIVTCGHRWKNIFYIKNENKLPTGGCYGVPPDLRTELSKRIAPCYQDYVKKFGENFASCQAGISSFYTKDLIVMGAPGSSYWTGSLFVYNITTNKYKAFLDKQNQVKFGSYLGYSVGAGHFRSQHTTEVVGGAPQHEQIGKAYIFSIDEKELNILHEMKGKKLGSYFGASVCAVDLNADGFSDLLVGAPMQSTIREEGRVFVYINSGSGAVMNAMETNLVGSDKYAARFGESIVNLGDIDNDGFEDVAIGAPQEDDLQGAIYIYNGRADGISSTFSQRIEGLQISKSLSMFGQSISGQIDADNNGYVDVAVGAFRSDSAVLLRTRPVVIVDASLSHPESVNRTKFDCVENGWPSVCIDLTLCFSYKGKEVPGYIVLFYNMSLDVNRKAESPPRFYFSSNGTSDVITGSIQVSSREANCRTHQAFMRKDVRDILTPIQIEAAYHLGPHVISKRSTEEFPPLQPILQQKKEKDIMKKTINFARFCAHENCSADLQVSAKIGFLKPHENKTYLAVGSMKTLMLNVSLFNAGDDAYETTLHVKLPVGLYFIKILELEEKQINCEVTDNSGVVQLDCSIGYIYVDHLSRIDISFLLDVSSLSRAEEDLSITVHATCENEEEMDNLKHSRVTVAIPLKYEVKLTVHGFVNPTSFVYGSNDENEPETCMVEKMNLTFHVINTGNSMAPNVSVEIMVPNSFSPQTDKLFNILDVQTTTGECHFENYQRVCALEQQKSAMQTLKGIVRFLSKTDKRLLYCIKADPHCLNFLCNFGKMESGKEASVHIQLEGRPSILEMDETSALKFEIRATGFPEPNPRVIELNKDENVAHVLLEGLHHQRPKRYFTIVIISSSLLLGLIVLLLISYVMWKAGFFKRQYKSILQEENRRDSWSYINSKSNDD

The nature of experiment [8]: calorie-restriction mimetic ROS inhibitors, yeast – validation compound set, pilot screen (AID 2706;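 active means superoxide response below 65% of plate, a cut near 3 SD across the whole screen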;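 further: yeast exposed to compound for one week at 30 degrees C before staining; 100% = mean of all compound wells on the same plate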). The settings on record: S. cerevisiae aging, superoxide DHE fluorescence; at 10 µM; stronger effect = lower value.
Experiment [9] deals with Beta-adrenergic receptor kinase 1 (Homo sapiens) (UniProt P25098). The experiment is described as follows: GRK2 binders displacing RNA aptamer, biochemical, validation, human GRK2, bead flow cytometry (AID 488806;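 active means aptamer binding inhibition above 30%, about 3 SD of noise from non-fluorescent compounds; inactive means inhibition at or below 30%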). The note with it: bead-bound GRK2, FAM-aptamer displacement, at 10 µM, stronger effect = higher value.
Beta-adrenergic receptor kinase 1 (Homo sapiens), sequence (P25098 whole entry, looked up): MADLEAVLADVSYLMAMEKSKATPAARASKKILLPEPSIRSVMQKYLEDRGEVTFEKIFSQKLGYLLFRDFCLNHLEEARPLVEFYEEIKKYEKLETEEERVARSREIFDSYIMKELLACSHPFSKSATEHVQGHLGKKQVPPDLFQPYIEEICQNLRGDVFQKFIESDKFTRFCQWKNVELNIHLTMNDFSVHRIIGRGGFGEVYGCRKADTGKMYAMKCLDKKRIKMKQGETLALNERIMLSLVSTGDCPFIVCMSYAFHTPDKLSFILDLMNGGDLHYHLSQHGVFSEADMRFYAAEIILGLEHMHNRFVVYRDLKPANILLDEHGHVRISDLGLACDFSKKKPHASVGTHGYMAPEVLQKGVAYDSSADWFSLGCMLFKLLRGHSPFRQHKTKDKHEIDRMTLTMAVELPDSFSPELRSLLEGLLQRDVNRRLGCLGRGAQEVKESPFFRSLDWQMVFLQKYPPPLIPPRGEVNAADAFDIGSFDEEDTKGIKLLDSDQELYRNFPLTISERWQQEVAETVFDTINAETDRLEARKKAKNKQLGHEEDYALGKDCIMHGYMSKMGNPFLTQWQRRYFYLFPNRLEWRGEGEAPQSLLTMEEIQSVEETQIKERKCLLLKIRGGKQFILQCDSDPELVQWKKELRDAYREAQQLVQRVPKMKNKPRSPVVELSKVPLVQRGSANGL
For experiment [10], the target named is Beta-2 adrenergic receptor (Homo sapiens) (UniProt P07550). The experiment is described as follows: agonist-induced loss of surface beta2AR – cell-based, FAP fluorogen, flow cytometry, validation set, pilot screen (AID 504459;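 active means percent response above 42, roughly 3 SD of non-fluorescent test compounds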;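 further: agonist-driven loss of surface beta2AR via internalization measured by FAP dye flow cytometry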). The note with it: Am2.2-beta2AR cells, at 10 µM, stronger effect = higher value.
Beta-2 adrenergic receptor (Homo sapiens), sequence (P07550 whole entry, looked up): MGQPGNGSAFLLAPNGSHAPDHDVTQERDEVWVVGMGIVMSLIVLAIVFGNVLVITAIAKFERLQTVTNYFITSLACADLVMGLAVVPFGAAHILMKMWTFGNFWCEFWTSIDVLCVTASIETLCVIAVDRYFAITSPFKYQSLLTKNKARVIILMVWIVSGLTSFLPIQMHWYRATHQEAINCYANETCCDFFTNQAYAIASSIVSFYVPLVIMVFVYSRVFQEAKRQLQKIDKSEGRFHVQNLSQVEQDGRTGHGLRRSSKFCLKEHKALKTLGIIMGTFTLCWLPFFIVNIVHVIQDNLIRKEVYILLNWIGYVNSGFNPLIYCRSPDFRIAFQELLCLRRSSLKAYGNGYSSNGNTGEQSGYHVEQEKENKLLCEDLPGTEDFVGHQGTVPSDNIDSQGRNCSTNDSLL
Experiment [11] is described as follows: cytosolic pH regulators acting via V-ATPase – S. cerevisiae, pHLuorin, HTS validation (AID 504600; in the data active means response above about 15%;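 further: plate controls were DMSO for no effect and reference compound for full effect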). The note with it: V-ATPase proton transport, at 10 µM, stronger effect = higher value.
The subject of experiment [12] is anti-desmoglein-3 scFv antibody binding to human DSG3. In words: blockers of pathogenic pemphigus antibody–desmoglein-3 binding – biochemical, validation compound set, bead-based, flow cytometry, pilot screen (AID 588368;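 active means binding below the plate cutoff, the plate median minus 3 SD, with a reading above zero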;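 further: signal is the median channel fluorescence of bead-bound GFP antibody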). The note with it: Protein G beads, DSG3-Fc, scFv-GFP binding, at 10 µM, stronger effect = lower value.
The test system of experiment [13] is Botulinum neurotoxin type F light chain protease (Clostridium botulinum). In words: Clostridium botulinum type F light chain protease inhibitors, microsphere substrate cleavage, validation (AID 588459; call rule not given here). The note with it: multiplex microsphere protease substrate cleavage assay, flow cytometry; at 10 µM; stronger effect = higher value.
The target of experiment [14] is Botulinum neurotoxin type A (Clostridium botulinum) (UniProt P0DPI0). In words: BoNT/A light chain protease inhibitors, biochemical, multiplex microsphere flow cytometry, validation set (AID 588460; call rule not given here). The note with it: at 10 µM, stronger effect = higher value.
Botulinum neurotoxin type A (Clostridium botulinum), sequence (P0DPI0 whole entry, looked up): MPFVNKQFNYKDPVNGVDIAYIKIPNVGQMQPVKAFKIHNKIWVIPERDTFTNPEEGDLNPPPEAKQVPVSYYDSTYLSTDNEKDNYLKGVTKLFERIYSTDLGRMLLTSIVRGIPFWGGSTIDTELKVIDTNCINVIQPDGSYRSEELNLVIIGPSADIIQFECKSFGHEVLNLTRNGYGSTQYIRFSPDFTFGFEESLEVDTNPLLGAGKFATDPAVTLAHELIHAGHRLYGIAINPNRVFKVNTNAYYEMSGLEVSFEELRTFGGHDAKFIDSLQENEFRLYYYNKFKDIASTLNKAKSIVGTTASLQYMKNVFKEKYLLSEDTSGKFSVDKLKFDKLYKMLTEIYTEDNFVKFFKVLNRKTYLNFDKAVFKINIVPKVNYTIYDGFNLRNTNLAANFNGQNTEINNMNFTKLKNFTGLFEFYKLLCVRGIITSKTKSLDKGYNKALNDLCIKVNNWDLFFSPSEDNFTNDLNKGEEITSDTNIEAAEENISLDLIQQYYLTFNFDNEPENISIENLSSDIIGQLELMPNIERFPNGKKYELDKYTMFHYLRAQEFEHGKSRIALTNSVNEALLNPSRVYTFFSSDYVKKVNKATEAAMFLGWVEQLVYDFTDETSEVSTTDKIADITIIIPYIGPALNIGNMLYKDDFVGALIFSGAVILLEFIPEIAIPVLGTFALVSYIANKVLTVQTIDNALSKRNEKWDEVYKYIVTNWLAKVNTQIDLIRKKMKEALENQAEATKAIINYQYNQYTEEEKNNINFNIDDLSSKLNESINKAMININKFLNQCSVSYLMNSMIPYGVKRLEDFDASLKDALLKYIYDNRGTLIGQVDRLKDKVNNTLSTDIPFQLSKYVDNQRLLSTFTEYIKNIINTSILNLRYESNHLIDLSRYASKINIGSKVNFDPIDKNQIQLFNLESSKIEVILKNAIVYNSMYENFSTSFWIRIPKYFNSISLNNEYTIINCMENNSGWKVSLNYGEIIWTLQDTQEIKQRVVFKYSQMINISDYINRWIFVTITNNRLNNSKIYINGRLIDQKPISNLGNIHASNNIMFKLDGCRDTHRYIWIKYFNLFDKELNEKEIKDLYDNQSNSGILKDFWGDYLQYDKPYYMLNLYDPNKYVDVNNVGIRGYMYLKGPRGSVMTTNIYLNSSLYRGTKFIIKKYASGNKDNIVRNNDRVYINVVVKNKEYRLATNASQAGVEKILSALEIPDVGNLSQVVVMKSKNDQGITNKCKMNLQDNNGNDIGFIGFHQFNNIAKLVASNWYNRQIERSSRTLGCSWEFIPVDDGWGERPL
The target in experiment [15] is Lethal factor (Bacillus anthracis) (UniProt P15917). In words: Bacillus anthracis lethal factor inhibition, microsphere flow cytometry protease assay, validation at 10 µM (AID 588461; call rule not given here). The note with it: multiplex microsphere protease cleavage assay, stronger effect = higher value.
A short description of experiment [16]: Nile Red efflux blockade in pump-expressing yeast – validation compound set, multiplex, phenotypic, pilot screen (AID 588506;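 active means efflux inhibition above 0.42, the validation set average plus 4 SD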;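 further: Nile Red retained in cells so higher fluorescence means more efflux inhibition; 0 = negative control wells and 1 = enniatin B 25 µM full block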). The note with it: S. cerevisiae pump-expressing triplex, Nile Red efflux flow cytometry; at 10 µM; stronger effect = higher value.
The target in experiment [17] is ATP-binding cassette sub-family B member 6 (Homo sapiens) (UniProt Q9NP58). In words: blockers of ABCB6-driven porphyrin uptake – K562-ABCB6 cells, flow cytometry, validation set, pilot screen (AID 588550;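 active means inhibition above the screen-wide mean plus 3 SD, about 51%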;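 further: 0% = DMSO wells and 100% = benzethonium chloride 70 µM positive control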). The settings on record: K562-ABCB6 porphyrin accumulation, 1 h, at 10 µM, stronger effect = higher value.
Experiment [18] in a line: AML differentiation inducers, ER-HoxA9 marrow cells – cell-based, GFP/MAC1 double positive, flow cytometry, validation set, primary screen (AID 588685;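 active means differentiation response of at least 50%, scaled between solvent and reference control, from cells with both markers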;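 further: compound exposure lasts four days before antibody staining and flow analysis; 0% = DMSO wells and 100% = 5 µM fulvestrant positive control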). The settings on record: stronger effect = higher value.
Experiment [19] addresses AP-2 complex subunit beta (Homo sapiens) (UniProt P63010). In words: beta-arrestin/AP2 interaction blockers – biochemical, validation set, GST-AP2 beads, flow cytometry, pilot screen (AID 504541;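 active means inhibition above 54%, about 3 SD of non-fluorescent compounds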;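 further: AP2 carries R879A mutation and is captured from E. coli lysate; bead-bound FITC arrestin peptide fluorescence measuring arrestin peptide binding to AP2; 0% = DMSO wells and 100% = excess unlabeled arrestin peptide control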). The settings on record: FITC arrestin peptide, at 10 µM, stronger effect = higher value.
Experiment [20] deals with GTPase HRas (Homo sapiens) (UniProt P01112). In words: Ras wt fluorescent GTP loading blockade – biochemical, wildtype, multiplex bead flow cytometry, dose response (AID 1335). The note with it: bead-based flow cytometry, Bodipy-GTP binding to GST-Ras; at 100 µM (top of the series).
GTPase HRas (Homo sapiens), sequence (P01112 whole entry, looked up): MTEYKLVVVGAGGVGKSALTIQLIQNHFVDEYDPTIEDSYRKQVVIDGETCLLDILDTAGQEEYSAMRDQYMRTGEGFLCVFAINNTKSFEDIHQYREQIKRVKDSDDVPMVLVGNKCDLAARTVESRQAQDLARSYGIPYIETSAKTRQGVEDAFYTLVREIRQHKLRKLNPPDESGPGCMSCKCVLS

The results in this text go back to PubChem BioAssay.

The inhibition is the change of the read-out against control, counted positive when it falls.

Records with an inconclusive call do not appear. Activity calls are given as the source filed them.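 How the source made its calls, unless noted: active means fitted half-maximal concentration within 10 nM to 100 µM, steepness 0.5 to 2, significant signal drop, low assay interference; inactive means the rest.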

Take `O=C1C(=O)c2ccccc2-c2ccccc21`: the percent of DMSO control GFP in experiment [1] was 73.2% (active). For the same compound, the GFP response vs DMSO is 126% (inactive) in [2] and 60.6% (inactive) in [4]. In addition, the percent response of DMSO control in [3] was 92.9% (inactive). In addition, the GFP response, % of DMSO in experiment [5] is 36.3% (inactive). This compound also registered a double positive events in experiment [6] of 61.3%. In experiment [6], the vesicle binding response is 176% (inactive). For the same compound, the inhibition in experiment [7] is -0.43% (inactive); in experiment [13], 5.3% (inactive); in [14] it was 0.6% (inactive); in experiment [15], -4.7% (inactive); in [17], -64% (inactive). Also, the superoxide response (% of plate) in experiment [8] was 83% (inactive). Besides, the aptamer binding inhibition in experiment [9] was 67% (active). The response in experiment [10] was 112% (active); in experiment [11], 0.26% (inactive). Moreover, the binding (% of control) in [12] is 98.9% (inactive). Besides, the efflux inhibition (fraction of control) in experiment [16] is 2.06 (active). In addition, the differentiation response in experiment [18] is 100% (active).
On to `O=C1CN=C(c2ccccc2F)c2cc(Cl)ccc2N1`, for which, in [1], the percent of DMSO control GFP is 90.9% (inactive). Further, the GFP response vs DMSO in [2] was 147% (active); in [4], 78.7% (inactive). Besides, the percent response of DMSO control in experiment [3] is 95.2% (inactive). Besides, the GFP response, % of DMSO in experiment [5] is 88% (inactive). The double positive events in [6] stood at 67.2%. Besides, the vesicle binding response in experiment [6] was 272% (inactive). Further, the inhibition is 1.61% (inactive) in [7]; 43.2% (inactive) in [19]; 3.7% (inactive) in experiment [13]; 0.4% (inactive) in experiment [14]; 1.5% (inactive) in experiment [15]; 14% (inactive) in experiment [17]. The superoxide response (% of plate) in experiment [8] is 98.6% (inactive). In addition, the aptamer binding inhibition in experiment [9] was -3% (inactive). Also, the response in [10] is -21.4% (inactive); in [11], -7.23% (inactive). For the same compound, in experiment [12], the binding (% of control) was 94.8% (inactive). In addition, the efflux inhibition (fraction of control) in experiment [16] is 0.27 (inactive). In addition, the differentiation response in experiment [18] is 11.5% (inactive).
As to `Cc1cc(OCCCn2cc(C(=O)O)c3ccccc32)ccc1Cl`, the GTP binding, percent of control in experiment [20] came to 83.9%.
For `CC(Oc1ccc(-c2ccccc2)cc1)C(=O)O` (centres undefined), in experiment [20], the GTP binding, percent of control came to 172%.
On the same count and under the same terms, the value for `Cc1ccc(-n2c(O)c(/C=N/c3ncc(Br)cc3Br)c(=O)[nH]c2=O)cc1` was 116%; that for `Cc1cc(C)cc(N2C(=O)NC(=O)/C(=C\C=C\c3ccco3)C2=O)c1` was 83.8%; that for `CCn1nc(/C=C/c2ccccc2)nc2c(=O)n(C)c(=O)nc1-2` was 76.7%.
Regarding `O=C(O)c1cn(Cc2ccc(Br)cc2)c2ccccc12`, in experiment [20], the GTP binding, percent of control was 104%.
`CN1C(=O)N(C)C(=O)C2(Cc3c(ccc4ccccc34)N(C)C2)C1=O` displayed a GTP binding, percent of control in experiment [20] of 82.6%.
`O=C(O)c1cn(Cc2ccccc2F)c2ccccc12`: in experiment [20], the GTP binding, percent of control is 106%.
`O=C1NC(=S)N(Cc2ccco2)C(=O)/C1=C\c1cccs1`: in [20], the GTP binding, percent of control was determined as 95.1%.
For the compound `CCOCCCn1c(N)c(C(=O)Nc2sc3c(c2C(=O)OC)CCCC3)c2nc3ccccc3nc21`, the GTP binding, percent of control in [20] is 122%.
Compound `CCCCN1C(=O)/C(=C\c2ccco2)C(=O)N(CCc2ccccc2)C1=O` registered a GTP binding, percent of control in experiment [20] of 131%.
Turning to `O=C(O)c1cn(Cc2ccccc2Cl)c2ccccc12`, the GTP binding, percent of control in experiment [20] is 82.2%.
In experiment [20], `O=C(O)c1cn(Cc2ccc(Cl)cc2)c2ccccc12` returned a GTP binding, percent of control of 89.3%.
Consider `Cc1nn(Cc2ccccc2)c(Cl)c1C(=O)O`, for which the GTP binding, percent of control in [20] amounted to 86.7%.
Turning to `Cc1sc(-n2c(C)cc(C=C3C(=O)NC(=O)NC3=O)c2C)c(C#N)c1C`, the GTP binding, percent of control in experiment [20] is 68.9%.
